# The panel holds about 83,000 compounds, 20% with a hit somewhere; the sample as a whole holds those more often.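 Growth was measured after 48 h exposure to one concentration of compound in 96-well plates. Values under 10 count as active.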 The source made the active and inactive calls.
# System: OVCAR-8 ovarian
# Assay: NCI-60 one-dose screen, 48 h (100 = growth as untreated, 0 = no growth, -100 = all killed)
# Settings: 10 µM
# Method: Growth inhibition of the OVCAR-8 human tumor cell line is measured as a screen for anti-cancer activity. Cells are grown in 96 well plates and exposed to the test compound for 48 hours. Compounds are tested at a single concentration, which is 10^-5 M for most compounds. The reported endpoint is percent growth (GI% or GIPRCNT), where numbers from 0 - 100% represent growth inhibition, and numbers from -100% - 0 represent cell death. For example, a value of 40 represents 60% growth inhibition. A value of 0 means no net growth occurred over the course of the experiment. A value of -40 indicates 40% of cells at the beginning of the experiment died by the end of the experiment. A value of -100 means all cells are dead at the end of the experiment.
# NCI-60 Human Tumor Cell Lines Screen was performed using the standard one-dose NCI protocol, which is described in more detail at https://dtp.cancer.gov/discovery_development/nci-60/default.htm.
# Compounds with GIPRCNT values below 10 were considered active. Activity score was based on GIPRCNT using the following formula: […]
# Score is 0 for GIPRCNT values of 100 or above, 50 for GIPRCNT values of 0, and 100 for GIPRCNT values of -100.
row,Structure (SMILES),growth
1,O=[N+]([O-])c1ccc(O)c(S(=O)(=O)O)c1,94.4% (inactive)
2,O=c1[nH]c(O)c(/C=C2/C=Nc3ccccc32)[nH]1,98.1% (inactive)
3,O=C(N/N=C\c1cc(Br)cc(Br)c1O)N/N=C/c1cc(Br)cc(Br)c1O,55.5% (inactive)
4,COC(=O)/C=C\C(=O)OC,108% (inactive)
5,CCS(=O)(=O)CCCl,104% (inactive)
6,CC(=O)Oc1ccc(Br)cc1C(=O)O,104% (inactive)
7,CCOC(=O)Nc1nn[nH]n1,111% (inactive)
8,CSc1[nH]c(=O)ncc1F,95.4% (inactive)
9,O=C1OC(=O)C2C1C1(Cl)C(Cl)=C(Cl)C2(Cl)C2C(=O)OC(=O)C21 (stereo not given),100% (inactive)
10,C#CC(C(C)C)N(CCO)CCCC (stereo not given),105% (inactive)
11,O=C(CCNNC(=O)c1ccncc1)NCc1ccccc1,100% (inactive)
12,CC(C)COC(=O)COC(=O)OCCOCCOC(=O)OCC(=O)OCC(C)C,99.7% (inactive)
13,CCCCCCCCCCC(C)Br (stereo not given),108% (inactive)
14,O/N=C/c1ccc(O)cc1O,94.1% (inactive)
15,COc1cc2nc3cc([N+](=O)[O-])ccc3c(Cl)c2cc1OC,88.2% (inactive)
16,COC(=O)c1ccc(C(C)C)cc1,106% (inactive)
17,O=C(OCC(O)C1OC(c2ccccc2)OC(COC(=O)c2ccccc2)C1O)c1ccccc1 (stereo not given),103% (inactive)
18,N#CC(=Nc1cccc(F)c1)C1=C(O)c2ccccc2C1=O,85.4% (inactive)
19,Nc1ncnc2c1nc(N)n2C1OC(CO)C(O)C1O (stereo not given),2.25% (active)
20,C#CC(C)(O)c1ccc(Cl)cc1 (stereo not given),105% (inactive)

row,Structure (SMILES),growth
1,COC(=O)C(C)Oc1ccc(OC#N)cc1 (stereo not given),104% (inactive)
2,FC(F)(F)c1ccc2c(c1)N(CCCN1CCN(C3CC3)CC1)c1ccccc1S2,46.9% (inactive)
3,c1cc2cccc3c4cccc5cccc(c(c1)c23)c54,112% (inactive)
4,CCOC(=O)C(O)C(O)C(=O)OCC (stereo not given),105% (inactive)
5,Cc1cc(C(O)(c2ccc(Nc3ccccc3)cc2)c2ccc(Nc3ccc(S(=O)(=O)O)cc3)cc2)ccc1N (stereo not given),6.11% (active)
6,CC(=O)c1ccc2c(ccc3ccccc32)c1,94.7% (inactive)
7,CCOC(=O)C1=C(C)NC(=O)NC1c1cccs1 (stereo not given),94.1% (inactive)
8,C=CC(O)CCC (stereo not given),101% (inactive)
9,CCOc1ccc(/C=N/N=C(N)N)cc1OCC,106% (inactive)
10,Cc1ccc(C(=O)c2ccccc2)c(C)c1,109% (inactive)
11,COc1ccccc1NC(=O)C1=C(C)NC(C)=C(C(=O)Nc2ccccc2OC)C1c1cccc([N+](=O)[O-])c1,74.4% (inactive)
12,CCCC(=O)c1cc(C)ccc1OC,111% (inactive)
13,O=S(=O)(O)CC(O)CN1CCN(CCO)CC1 (stereo not given),98.8% (inactive)
14,CC(C)C(C#N)(C(C)C)C(C)C,109% (inactive)
15,O=S(=O)(Cc1ccccc1)c1ccccc1,102% (inactive)
16,CC1Cc2ccccc2O1 (stereo not given),112% (inactive)
17,CCOC(=O)/C(C#N)=C/c1cccc(C)c1,103% (inactive)
18,CCCCCCCCCCC1CO1 (stereo not given),109% (inactive)
19,O=C1NC(=O)C2C(=O)NC(=O)C1C21CCc2ccccc21 (stereo not given),103% (inactive)
20,COC1=CC(=O)c2nc(Cl)ccc2C1=O,7.95% (active)

# Source: PubChem BioAssay (NCI)
